Results taken from the supplement of paper PMC10646978.
± gives the standard deviation.

Experiments:
Settings in all cases: modulator concentration 10 µM
[1] = system: RAW-Dual (murine macrophage reporter line); test: NF-kB reporter (SEAP) activity fold change vs agonist alone; higher = enhanced NF-kB activity
How it was run: (§1)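 In 384-well plates holding 50 000 RAW-Dual murine macrophage reporter cells per well, compound at 10 μM final was pre-incubated for 1 hour at 37 °C, after which a PRR agonist was added overnight. Supernatant SEAP read with QUANTI-Blue at 620 nm absorbance reported NF-κB, and Lucia luciferase read with QUANTI-Luc luminescence reported IRF. Fold change values come from dividing each reporter signal by the mean of agonist-only control wells on the same plate, averaged over replicate plates with propagated errors.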

[2] = system: RAW-Dual (murine macrophage reporter line); test: IRF reporter (Lucia luciferase) activity fold change vs agonist alone; higher = enhanced IRF activity
How it was run: as §1

[3] = system: RAW-Dual (murine macrophage reporter line); test: viability score (confluency relative to resting cells, overnight) (fraction); higher = more viable, active = viable (0.7 or more)
How it was run: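 In 384-well plates, RAW-Dual macrophages received compound at a final 10 μM overnight. Two confluency masks were then made with IncuCyte software from IncuCyte images of all imaged wells. The viability score is defined as confluency relative to resting cells. Passing the cutoff required both masks to lie above 70% of resting cells.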

[4] = agonist: CpG ODN 1826 0.5 ug/mL

Structure (SMILES) | NF-kB reporter [1, 4] | NF-kB reporter ([1]; agonist: LPS 0.1 ug/mL) | NF-kB reporter ([1]; agonist: MPLA […]) | IRF reporter ([2]; agonist: 3'3'-cGAMP 10 ug/mL) | IRF reporter ([2]; agonist: LPS 0.1 ug/mL) | IRF reporter ([2]; agonist: MPLA […]) | viability score [3]
COc1ccc(Cl)cc1C(=O)Nc1cc(C(F)(F)F)cc(C(F)(F)F)c1 | 1.03 ± 0.082 | 1.01 ± 0.059 | 0.962 ± 0.086 | 0.966 ± 0.024 | 1.54 ± 0.26 | 1.19 ± 0.23 | 1.01 (active)
O=c1[nH]cc(F)c(=O)[nH]1 | 1.48 ± 0.29 | 0.887 ± 0.21 | 1 ± 0.059 | 1.1 ± 0.059 | 1.33 ± 0.18 | 1.01 ± 0.17 | 0.735 (active)
COC(CNS(=O)(=O)c1cccnc1)c1ccc(C)s1 (centres undefined) | 1.06 ± 0.073 | 0.992 ± 0.086 | 1.01 ± 0.096 | 1.01 ± 0.04 | 1.02 ± 0.048 | 0.958 ± 0.12 | 0.997 (active)
CN(C)CCC(c1ccccc1)c1ccccn1.O=C(O)/C=C\C(=O)O (centres undefined) | 0.373 ± 0.016 | 0.227 ± 0.018 | 0.65 ± 0.036 | 0.0231 ± 0.0026 | 0.0283 ± 0.0046 | 0.0354 ± 0.0064 | 0.377 (inactive)
CCc1ccc(Cc2ccc3c(c2)[C@]2(OC3)O[C@H](CO)[C@@H](O)[C@H](O)[C@H]2O)cc1.O | 1.04 ± 0.29 | 1.08 ± 0.054 | 1.07 ± 0.094 | 0.883 ± 0.033 | 1.04 ± 0.12 | 1.16 ± 0.26 | 0.987 (active)
COc1ccc(Cl)cc1S(=O)(=O)NCc1ccccn1 | 1.11 ± 0.07 | 0.901 ± 0.1 | 0.986 ± 0.026 | 1.01 ± 0.059 | 1.01 ± 0.1 | 0.936 ± 0.15 | 0.996 (active)
Cc1cccc(C)c1OCC(=O)N[C@@H](Cc1ccccc1)[C@@H](O)C[C@H](Cc1ccccc1)NC(=O)[C@H](C(C)C)N1CCCNC1=O | 0.665 ± 0.082 | 0.889 ± 0.058 | 1.24 ± 0.12 | 0.67 ± 0.04 | 1.2 ± 0.071 | 1.37 ± 0.12 | 1.02 (active)
CCN(CC)CCN1C(=O)C(O)=C(C(=O)c2ccc(Br)cc2)C1c1ccccc1F (centres undefined) | 0.741 ± 0.061 | 0.884 ± 0.1 | 0.985 ± 0.1 | 0.94 ± 0.045 | 1.14 ± 0.08 | 1.2 ± 0.15 | 1.01 (active)
CCOC(=O)c1c(N)sc(C(=O)N2CCCC(C(N)=O)C2)c1C (centres undefined) | 0.442 ± 0.15 | 0.873 ± 0.095 | 0.356 ± 0.17 | 0.982 ± 0.039 | 2.11 ± 0.89 | 1.79 ± 0.39 | 0.932 (active)
CC(=NOCON=C(C)c1ccc(Cl)c(Cl)c1)c1ccc(Cl)c(Cl)c1 | 0.944 ± 0.057 | 0.993 ± 0.086 | 0.936 ± 0.07 | 0.974 ± 0.034 | 1.38 ± 0.14 | 1.18 ± 0.1 | 1.01 (active)
CC1(C)CCC2(C(=O)O)CCC3(C)C(=CCC4C5(C)CCC(O)C(C)(C)C5CCC43C)C2C1 (centres undefined) | 1.18 ± 0.28 | 1.12 ± 0.088 | 0.942 ± 0.095 | 0.878 ± 0.03 | 1.3 ± 0.18 | 1.24 ± 0.18 | 0.999 (active)
Cn1ncc(Cl)c1-c1cc(C(=O)N[C@H](CN)Cc2ccc(F)c(F)c2)oc1Cl | 1.13 ± 0.34 | 1.49 ± 0.11 | 1.48 ± 0.14 | 0.363 ± 0.014 | 0.597 ± 0.064 | 0.827 ± 0.079 | 0.661 (inactive)
CC(C)NCC(O)COc1cccc2ccccc12.Cl (centres undefined) | 0.858 ± 0.12 | 1.05 ± 0.13 | 1.03 ± 0.06 | 0.66 ± 0.051 | 1.21 ± 0.22 | 1.12 ± 0.29 | 0.984 (active)
O=C(NCC(O)c1ccc(C(F)(F)F)cc1)c1cc(Br)cs1 (centres undefined) | 0.931 ± 0.047 | 0.981 ± 0.077 | 0.865 ± 0.043 | 1.14 ± 0.058 | 1.21 ± 0.077 | 1.22 ± 0.14 | 0.66 (inactive)
CCCCOc1ccc(OCCCN2CCOCC2)cc1.Cl | 1.2 ± 0.09 | 1.27 ± 0.16 | 1.25 ± 0.1 | 0.643 ± 0.054 | 0.852 ± 0.051 | 0.836 ± 0.071 | 0.981 (active)
COC(CNS(=O)(=O)Cc1ccccc1)c1ccc(Cl)s1 (centres undefined) | 0.959 ± 0.056 | 1.02 ± 0.084 | 0.922 ± 0.052 | 1.24 ± 0.1 | 1.12 ± 0.071 | 1.16 ± 0.35 | 0.639 (inactive)
O=C(O)c1cc2nc(-c3ccc(Cl)c(Cl)c3)cc(C(F)(F)F)n2n1 | 0.958 ± 0.076 | 1.09 ± 0.06 | 0.973 ± 0.058 | 1.02 ± 0.031 | 1.66 ± 0.2 | 1.13 ± 0.11 | 1.01 (active)
CNS(=O)(=O)C[C@H]1CC[C@H](N(C)c2ncnc3[nH]ccc23)CC1.O=C(O)/C=C\C(=O)O | 0.179 ± 0.044 | 0.0999 ± 0.005 | 0.414 ± 0.033 | 0.0771 ± 0.0033 | 0.269 ± 0.029 | 0.376 ± 0.056 | 0.997 (active)
COc1ncc(-c2ccc3nccc(-c4ccnnc4)c3c2)cc1NS(=O)(=O)c1ccc(F)cc1F | 1.56 ± 0.067 | 1.79 ± 0.14 | 3.01 ± 0.16 | 0.389 ± 0.051 | 1.2 ± 0.1 | 2.66 ± 0.33 | 0.33 (inactive)
CSc1ccc(C(=O)O)s1 | 1.02 ± 0.13 | 1.08 ± 0.09 | 1.03 ± 0.065 | 1.01 ± 0.21 | 1.03 ± 0.059 | 1.03 ± 0.15 | 1.01 (active)
O=Cc1ccc(OC(=O)c2cccc(C(=O)Oc3ccc(C=O)cc3)c2)cc1 | 0.813 ± 0.064 | 0.851 ± 0.052 | 1.02 ± 0.092 | 0.975 ± 0.064 | 1.52 ± 0.088 | 1.69 ± 0.14 | 0.989 (active)
CNCC[C@H](Oc1cccc2ccccc12)c1cccs1 | 0.087 ± 0.0072 | 0.8 ± 0.08 | 1.08 ± 0.058 | 0.262 ± 0.019 | 1.02 ± 0.2 | 1.01 ± 0.27 | 0.333 (inactive)
COc1cc(OC)c(C(=O)CCCN2CCCC2)c(OC)c1.Cl | 0.98 ± 0.096 | 1.01 ± 0.063 | 1 ± 0.057 | 0.937 ± 0.081 | 0.941 ± 0.035 | 0.899 ± 0.07 | 1 (active)
O=c1oc2c3c4c(cc2cc1-c1nnc(-c2ccccc2)o1)CCCN4CCC3 | 1.01 ± 0.12 | 1.04 ± 0.1 | 0.98 ± 0.058 | 1.02 ± 0.058 | 1.41 ± 0.17 | 1.04 ± 0.069 | 1.01 (active)
COC(=O)C1=C(C)NC(=O)CC1c1ccc(Cl)c(Cl)c1 (centres undefined) | 0.982 ± 0.075 | 0.801 ± 0.065 | 0.957 ± 0.094 | 1.06 ± 0.036 | 1.16 ± 0.15 | 1.23 ± 0.19 | 1.01 (active)
CC1COc2c(N3CCN(C)CC3)c(F)cc3c(=O)c(C(=O)O)cn1c23 (centres undefined) [Prestw-237] | 1.46 ± 0.24 | 1.01 ± 0.12 | 1.12 ± 0.16 | 1.14 ± 0.033 | 0.8 ± 0.078 | 0.894 ± 0.15 | 0.983 (active)
O=C(C=Cc1cc([N+](=O)[O-])ccc1O)c1ccc(Cl)cc1 | 0.614 ± 0.052 | 0.81 ± 0.046 | 1.26 ± 0.21 | 0.496 ± 0.023 | 1.28 ± 0.074 | 1.25 ± 0.11 | 0.983 (active)
